# Laboratory results: PubChem BioAssay (NCATS)
# Records with an inconclusive call do not appear. A number with no mark means an inactive call. The source made the active and inactive calls. Calls follow the shape of the dose curve; as a rule, active = well fitted inhibition curve with a large enough effect; inconclusive = small, poorly fitted or top-dose-only effect; inactive = flat fitted curve, though single readings scatter.
# Target: Calcium and integrin-binding protein 1 (Homo sapiens) (UniProt Q99828)
# Sequence (Q99828 whole entry, looked up): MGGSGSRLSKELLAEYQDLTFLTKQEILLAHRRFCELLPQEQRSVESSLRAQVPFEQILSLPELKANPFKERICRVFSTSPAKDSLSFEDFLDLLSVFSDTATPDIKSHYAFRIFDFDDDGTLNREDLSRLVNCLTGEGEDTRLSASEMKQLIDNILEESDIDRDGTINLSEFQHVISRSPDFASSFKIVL
# Experiment: Primary qHTS for Identification of Calcium Integrin Binding Protein 1 (CIB1) Competitor (AID 1508620);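 also: GST tagged CIB1 binding a fluorescein labelled alphaIIb integrin peptide tracer; top concentration of the series differs between compounds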
# Details: CIB1-GST / FITC-alphaIIb peptide fluorescence polarization; series mostly up to 114 µM; activity change, negative = inhibition: at the top concentration
# Procedure, shortened: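 CIB1-GST (1 uM final) and compound incubated 15 min at room temperature before adding FITC-alphaIIb peptide tracer (100 nM final). Competition for binding read by fluorescence polarization (ex 480, em 540) after another 15 min at room temperature.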
# % is scaled to controls: 0 for no effect and ±100 for the full control effect.
Compound,"activity change, negative = inhibition",Potency
Fc1cc(Nc2nc(-c3ccncc3)nc3ccccc23)ccc1-c1cccc(C(F)(F)F)c1,2.8%,–
O=[N+]([O-])c1ccccc1NCc1ccc(O)c2ncccc12,5.31%,–
CN1CCN(c2cccc(Nc3nn4c(=O)c5ccc(F)cc5nc4s3)c2)CC1,-14.2%,–
O=C(Nc1ccc(-c2nc3ccccc3[nH]2)cc1)c1ccc2cc[nH]c2c1,2.35%,–
O=C(Nc1ccccc1F)c1ccc(O)c2ncccc12,-14.6%,–
Cc1scc2c1C(=O)NS2(=O)=O,3.13%,–
C#CCCC(=O)Nc1sc2c(c1-c1nc3ccccc3s1)CCNC2,7.8%,–
Cc1cc(NC(=O)c2ccc([S+](=O)([O-])NCc3ccc(Cl)c(Cl)c3)cc2)no1,-0.528%,–
Cc1cccc(Nc2nc(C#N)nc(NC3CCCC3)n2)c1,-2.57%,–
O=C1CCc2cc(S(=O)(=O)Nc3ccc(Cl)c(Cl)c3)ccc2N1,-11.3%,–
CC(=O)NC(c1cc(Cl)c2cccnc2c1O)C(C)C (stereo not given),-13%,–
COc1ccc(C2Nc3ccccc3C(=O)N2Cc2ccccc2)cc1COc1ccc(C#N)cc1 (stereo not given),4.59%,–
Cc1cc2c(s1)c1cnn(Cc3ccc(SC(F)(F)F)cc3)c(=O)c1n2C,-0.619%,–
COc1ccc2ccccc2c1CN(C)CC(=O)Nc1ccc(N2CCOCC2)cc1,-1.81%,–
Oc1ccc(CCc2ccccc2F)c2cccnc12,-6.05%,–
O=C(/C=C/c1cccs1)Nc1cccc([S+](=O)([O-])Nc2ccccc2F)c1,–,inactive
COC(=O)Nc1sc2c(c1C(N)=O)CCCC2,-1.29%,–
O=S(=O)(Nc1ccc2ccccc2c1)c1ccc(NCc2ccc(Br)cc2O)cc1,5.66%,–
CC(C)(Nc1nc(-c2ccccc2C(F)(F)F)nc2ccccc12)c1ccc(-c2cccc(C(F)(F)F)c2)cc1,5.15%,–
COc1cc(O)c(C(CC(=O)N2CCCC(c3ccccc3)C2)c2ccc3c(c2)OCO3)c(OC)c1 (stereo not given),-0.998% [at 228 µM],–

Compound,"activity change, negative = inhibition",Potency
Cc1ccc(NC(=O)Nc2nnc(-c3ccncc3)s2)cc1C,-3.68%,–
O=C(N[C@H]1CCCc2c1cnn2-c1ccc(F)cc1F)c1ccccn1,-0.229%,–
O=C(Nc1ccc(F)c(C(F)(F)F)c1)Nc1ccc(-c2ccncc2)s1,-7.96%,–
Cn1nnnc1Sc1ncnc2scc(-c3ccc(C#N)cc3)c12,-2.04%,–
CONC(=O)C[C@@H](C#N)NC(=O)[C@@H]1CCCN1C(=O)[C@@H](NC(=O)c1ccc(N)c(Cl)c1)C(C)(C)C,4.8%,–
Cc1ccc(-c2nn3c(C)nnc3s2)cc1NCc1ccc(-c2cccc(Cl)c2)o1,-5.42%,–
COc1cc(F)c(S(=O)(=O)N2CCCN(S(=O)(=O)c3ccc(N)cc3)CC2)c(F)c1,-0.108%,–
CCOC(=O)Nc1sc2c(c1C(N)=O)CCCC2,-1.26%,–
O=C(O)c1ccc(-n2cccc2/C=C2\SC(=O)N(Cc3ccc(Br)cc3)C2=O)cc1,3.61%,–
CC(=O)Nc1sc2c(c1-c1ccc(C(F)(F)F)cc1)CCNC2,3.18%,–
Cc1ccc(NS(=O)(=O)c2ccc3c(c2)CCC(C)(C)O3)cc1C,-0.038%,–
O=S(=O)(Nc1ccc2ccccc2c1)c1ccc(NCc2cccc(Cl)c2O)cc1,-14.3%,–
N#Cc1nc(Nc2cc(F)cc(Cl)c2)nc(NC2CCCC2)n1,5.14%,–
COc1ccc(C2Nc3ccccc3C(=O)N2Cc2ccco2)cc1CSc1c(C)cccc1C (stereo not given),-4.02%,–
Cc1cc2c(s1)c1cnn(Cc3ccccc3)c(=O)c1n2C,1.99%,–
Cc1ccc(OCCn2c(CCNC(=O)C3CCNCC3)nc3ccccc32)cc1,4.73%,–
CCOc1ccc(CCNC(=O)c2csc(Br)n2)cc1OCC,3.56%,–
COc1ccc(CC(=O)Nc2ccc(S(=O)(=O)Nc3cc(C)on3)cc2)cc1OC,-10.3%,–
Cc1ccnc(NC(=S)N[C@H]2CCN(c3cccc(C(F)(F)F)c3)C2)c1,-4.59%,–
Cc1cccc(-c2csc3ncnc(Sc4nnnn4C)c23)c1,2.81%,–
